High-throughput results deposited in PubChem BioAssay by The Scripps Research Institute Molecular Screening Center.
Compounds with a hit are over-represented: about 2.3% of the library has one in this group of screens.
M1 ag parental: nonselective activator or artifact in parental CHO-K1 cells; AID 602248; Fluo-8 calcium fluorescence; scaled to maximal ATP response, vehicle zero; activation, % at 3 µM; 360,000 tested, 0.48% active; in the data active = activation above about 15%;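 note: untransfected CHO-K1 host cells lacking M1 receptor as counterscreen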
CHRM1 antagonist: human CHRM1 antagonism; P11229; CHO-K1 hM1, Fluo-8 calcium fluorescence, ACh EC80 antagonist; inhibition, % at 3 µM; 360,000 tested, 1.3% active;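 active = percent inhibition above its own plate's cutoff, namely the mean of that plate's compound wells plus 3 SD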;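 note: peak over basal fluorescence ratio during 140 s after agonist addition; 0% = ACh EC80 plus DMSO and 100% = DMSO alone without agonist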
Target sequence (P11229 whole entry, looked up): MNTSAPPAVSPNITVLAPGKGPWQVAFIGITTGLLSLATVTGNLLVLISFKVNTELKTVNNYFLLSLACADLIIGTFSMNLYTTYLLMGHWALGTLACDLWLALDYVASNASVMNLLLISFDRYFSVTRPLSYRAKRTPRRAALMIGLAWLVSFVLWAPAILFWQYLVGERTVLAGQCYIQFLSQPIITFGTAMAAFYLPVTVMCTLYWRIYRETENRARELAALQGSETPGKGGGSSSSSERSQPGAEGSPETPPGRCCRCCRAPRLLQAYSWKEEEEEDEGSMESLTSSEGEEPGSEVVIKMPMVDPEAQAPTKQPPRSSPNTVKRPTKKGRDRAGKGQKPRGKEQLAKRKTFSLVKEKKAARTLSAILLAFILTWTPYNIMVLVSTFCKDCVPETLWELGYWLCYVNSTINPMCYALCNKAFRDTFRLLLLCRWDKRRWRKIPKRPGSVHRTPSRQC
CHO-K1 Ca PAM: M1 PAM counterscreen hit in parental CHO-K1 cells. ATP EC20, Fluo-8 calcium fluorescence; 0% at ATP EC20, 100% at ATP max. activation, % at 3 µM. 360,000 tested, 0.02% active. AID 602247;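 active = activation above the run cutoff, the mean activation of all test compounds plus 3 SD, cut at about 40% in these data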;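 note: peak over basal fluorescence ratio in a 140 s read after ATP addition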
CHRM1 agonist: human M1 muscarinic receptor agonism; P11229; CHO-K1 hM1, Fluo-8 calcium fluorescence, agonist mode; 0% DMSO, 100% acetylcholine EC100; activation, % at 3 µM; 360,000 tested, 0.33% active; AID 588814;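 active = activation above the run's mean compound activation plus 3 SD, cut at about 16% in these data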;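 note: peak over basal fluorescence ratio within a 140 s kinetic read after compound addition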
CHO-K1 Ca antag: M1 antagonist counterscreen hit in parental CHO-K1 cells; ATP-induced calcium, Fluo-8 fluorescence; inhibition, % at 3 µM; 360,000 tested, 0.6% active;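 active = inhibition above a per-plate cutoff, the plate's mean sample inhibition plus 3 SD, cut at about 24% in these data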;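 note: 0% = DMSO plus EC80 ATP and 100% = DMSO alone without ATP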
M1 PAM: positive allosteric modulators of human M1 muscarinic receptor | AID 588819 | 360,000 tested, 0.088% active | CHO-K1 hM1, Fluo-8 calcium fluorescence, ACh EC20; 0% = ACh EC20, 100% = maximal ACh | P11229 | activation, % at 3 µM; in the data active = activation above about 19%, passing the limit was not always enough
* hit, by the source's call.

SMILES	M1 ag parental	CHRM1 antagonist	CHO-K1 Ca PAM	CHRM1 agonist	CHO-K1 Ca antag	M1 PAM
CN1CCN(C(=O)Nc2ccc3c(c2)N(C)C(=O)c2ccccc2S3)CC1	0.4	-12.0	4.9	-6.8	-17.8	8.9
COc1ccc(C(=O)c2cn[nH]c2-c2cc(Cl)ccc2O)cc1	1.9	4.5	11.8	3.6	24.4*	1.7
Cc1ccc(-n2c(C)nc3c(cnn3-c3ccc(C)c(C)c3)c2=O)cc1C	2.1	9.6	19.1	-5.2	-6.3	-8.4
CCOc1ccc(S(=O)(=O)Nc2ccc(C(=O)NCC(c3ccco3)N(C)C)cc2)cc1 (configuration not stated)	2.1	31.5*	4.1	-5.5	-1.3	-19.9
CN(C)CCCN1c2ccccc2CCc2ccccc21	1.0	87.0*	6.8	-5.5	5.3	-25.2
C=CCOC(=O)C1=C(C)NC(=S)C(C#N)(CC=C)C1c1ccccc1Cl (configuration not stated)	16.7*	-0.6	10.4	5.3	2.3	7.7
Cc1cc(OCC(=O)Nc2ccc(S(=O)(=O)N3CCN(C)CC3)cc2)ccc1Br	18.2*	14.1	-2.2	0.9	5.4	-11.5
O=C(c1ccc(Br)c(S(=O)(=O)N2CCOCC2)c1)N1CCN(C/C=C/c2ccccc2)CC1	8.2	69.9*	5.3	-5.6	-11.2	-29.4
CCCc1ncc(C(O)c2cccc3ccccc23)n1C (configuration not stated)	1.5	-12.5	25.0	-3.9	-8.9	-2.2
CC(=O)c1ccc(S(=O)(=O)Nc2ccc(C(=O)NCC(c3cccs3)N3CCOCC3)cc2)cc1 (configuration not stated)	0.8	-14.3	15.2	-2.3	-11.7	4.2
Cc1ccc(CC(=O)N2CCN(c3cccc(C(F)(F)F)c3)CC2)cc1	7.3	32.0*	4.1	2.2	15.3	-9.7
COc1cc(C(O)c2nc(-c3cccc(C#N)c3)cs2)ccc1F (configuration not stated)	5.7	4.6	0.2	-0.9	-1.0	-7.3
Cc1onc(-c2ccccc2)c1CNS(=O)(=O)c1ccccc1[N+](=O)[O-]	0.9	0.5	-14.7	-1.4	6.4	1.0
CCc1ccc(NC(=O)CN2CCc3ccccc3C2)cc1	-0.2	1.4	-6.7	-5.6	24.4*	3.7
Cc1ccccc1-c1cnc(C(O)c2cc(Cl)cc(Cl)c2)[nH]1 (configuration not stated)	1.9	3.6	4.0	-1.7	1.2	-4.6
O=C(O)C1CC(O)CN1C(=O)c1ccco1 (configuration not stated)	0.1	-6.0	5.0	-2.8	-4.7	9.2
Cc1ccc(S(=O)(=O)n2c(=O)oc3ccccc32)cc1	2.6	-9.9	11.0	-0.5	-0.9	1.9
Cc1ccc2c(c1)C(=O)C(=O)N2Cc1ccc(Cl)cc1	4.1	-6.0	14.2	16.9*	-9.3	10.1
O=c1c2cc(NC(=S)NCCN3CCCCCC3)ccc2nc2n1CCCCC2	-0.3	13.3	-6.1	-8.5	-5.3	-14.7
CCC(=O)Nc1ccc2c(c1)nc(CCN1CCN(c3ccccc3)CC1)n2C	-0.1	42.8*	-23.5	-9.2	7.9	-21.0
CCOC(=O)c1ccc(CNCc2ccc(C)cc2)cc1	0.6	66.3*	15.0	-10.5	-14.3	-24.3
Cc1nc2sccn2c(=O)c1S(=O)(=O)NCC1CCN(Cc2ccccc2Cl)CC1	0.9	39.2*	16.6	-14.2	-17.3	-36.5
Cc1cnc(NC(=O)CSc2ncc(-c3ccccc3)n2Cc2ccco2)s1	11.4	22.0	10.3	21.5*	3.8	-5.9
O=C(NC(=O)N1CCN(C(c2ccccc2)c2ccccc2)CC1)c1ccccc1	0.9	66.4*	12.4	-4.8	-11.0	-21.8
CC(Oc1cccc(Cl)c1)C(=O)Nc1ccc(S(=O)(=O)NC2=NCCCCC2)cc1 (configuration not stated)	11.6	-8.2	2.8	12.0	-8.2	7.2
SMILES	M1 ag parental	CHRM1 antagonist	CHO-K1 Ca PAM	CHRM1 agonist	CHO-K1 Ca antag	M1 PAM
CC1CN(C(=O)COc2ccc3c(-c4ccccc4)cc(=O)oc3c2)CC(C)O1 (configuration not stated)	0.8	29.4*	-11.4	-2.1	-9.7	-14.1
COc1cccc(CC2(CO)CCCN(Cc3sc(N4CCCC4)nc3Cl)C2)c1 (configuration not stated)	8.4	-5.5	22.7	-6.5	-14.5	4.4
O=C(Nc1ccccc1Cl)c1cc(C2CCCCN2C(=O)C2CCCCC2)on1 (configuration not stated)	-0.4	-8.1	0.3	-7.7	-4.2	-2.9
CCN(c1ccc(NC(=O)CSc2ccc3c(c2)OCCO3)cc1)C(C)C	1.4	81.5*	5.0	-6.9	15.8	-30.6
O=C(CCl)N(c1ccccc1)C1CCS(=O)(=O)C1 (configuration not stated)	22.6*	11.4	12.7	-3.1	12.5	-3.2
Cc1nn(-c2ccc(NC(=O)c3ccncc3)cc2)c(C)c1Cl	13.4	31.6*	-4.5	2.1	8.8	-19.8
CCCCNC(=O)C1(C)CCN1C(=O)c1oc2ccccc2c1C (configuration not stated)	3.2	-15.4	19.8	-7.5	-15.1	3.2
Cc1ccc2c(c1)/C(=N/OS(=O)(=O)c1ccccc1)CCS2	0.2	-0.2	18.8	-3.3	-10.5	5.9
NS(=O)(=O)c1ccc(NC(=O)Nc2ccc(Cl)cc2)cc1	1.2	10.9	-9.8	-1.5	27.8*	-7.3
O=C(Nc1cccnc1)c1cn(-c2ccccc2)nc1-c1cccs1	4.9	5.6	5.5	-1.4	-5.4	-9.4
Cn1cc(S(=O)(=O)N2CCc3ccccc32)cc1C(=O)NC(C)(C)C	5.5	31.6*	-12.9	4.1	26.0*	-15.4
CCOC(=O)C1CCCN(C(=O)c2ccco2)C1 (configuration not stated)	0.5	14.7	13.8	51.8*	-9.8	-26.9
Cc1c(N=C/C=C/c2ccccc2)c(=O)n(-c2ccccc2)n1C	0.7	99.9*	17.9	-13.7	-25.6	-31.0
CCCC#CCN1CCN(C23CC4CC(CC(C4)C2)C3)CC1	0.1	46.9*	-0.8	-11.3	-5.9	-24.6
Cn1c(=O)c2cc(NC(=S)NC3CCCCC3)ccc2n1-c1ccccc1	3.1	0.3	9.6	-7.1	-10.0	-11.9
CCOC(=S)SCC(=O)Nc1nc(-c2ccccc2)cs1	4.5	-7.7	18.5	-6.2	-8.4	5.6
CCN(CC)CC(=O)N1c2ccccc2Sc2ccccc21	0.9	100.7*	3.1	-9.3	-12.4	-27.7
O=C(c1ccco1)N1CCN(Cc2nc3ccc([N+](=O)[O-])cc3c(=O)n2-c2ccccc2F)CC1	5.0	15.3	-7.1	-1.4	27.7*	-3.0
CC(C)C[C@@H](CN1CCCC1CN1C(=S)NC[C@@H]1Cc1ccc(O)cc1)N1C[C@H](Cc2ccc(O)cc2)N(CCc2ccccc2)C1=S (some centres not stated)	0.2	-20.9	18.8	-3.1	-18.4	9.3
CC1(C)NC(=O)N(CCC(=O)Nc2ccc(C(C)(C)C)cc2)C1=O	1.6	-7.7	19.7	-2.2	-6.7	7.9
COc1cc(C(=S)N2CCOCC2)ccc1OC(=O)c1ccc(Br)cc1	11.8	46.9*	6.7	0.7	28.0*	-18.1
